Rows were chosen to be rich in hits. Some 19% of all compounds tested hit in one or more screens of this group.
Marburg entry inh: qHTS for inhibitors of binding or entry into cells for Marburg Virus. Marburg virus pseudotyped entry inhibition, cell reporter. 1.8% of 300,000 active. AID 540276, 2011. Potency, µM (top dose mostly 37.8 µM), without a hit: at the highest dose activity change, negative = inhibition, actives largely listed as inhibitors; calls by dose curve; tested in HEK293 cells; note: potency is the fitted concentration of half-maximal effect; % is set by controls: 0 for no effect and ±100 for the full control effect
Lassa entry inh: qHTS for Inhibitors of binding or entry into cells for Lassa Virus; Lassa virus pseudotype entry inhibition, cell reporter; Potency, µM (highest dose often 37.9 µM), without a hit: at the highest dose activity change, negative = inhibition, hits mostly inhibitors; 1.2% of 300,000 active; AID 540256, 2011; calls by dose curve; tested in HEK293 cells; note: potency is the fitted concentration of half-maximal effect; % is set by controls: 0 for no effect and ±100 for the full control effect; nearly all actives have a fitted effect of over 50% in size
CHX counter: Cycloheximide Counterscreen for Small Molecule Inhibitors of Shiga Toxin; cell reporter, cycloheximide protein synthesis inhibition counterscreen; max response, %; 12% of 300,000 active; AID 2314, 2010; in the data active = max response mostly above about 13%, no sharp cut-off; inactive = mostly below about 14%; note: read at 38.3 µM for the half of the compounds with a filed dose; 0% is about no effect
Pf growth 48h: Primary qHTS for delayed death inhibitors of the malarial parasite plastid, 48 hour incubation. AID 504832, 2011. P. falciparum luciferase growth in erythrocytes, 48 h. Potency, µM (highest dose often 28.7 µM), for the others: at the top dose activity change, negative = inhibition, hits mostly inhibitors. 5.9% of 310,000 active; note: potency is the fitted concentration of half-maximal effect; % is set by controls: 0 for no effect and ±100 for the full control effect
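Luciferase-expressing P. falciparum in infected erythrocytes (2% hematocrit, 0.1% parasitemia final) in RPMI 1640/0.5% Albumax were exposed to compound for 48 hours at 37 C, 5% CO2; growth read as luminescence.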
Pf growth 96h: Primary qHTS for delayed death inhibitors of the malarial parasite plastid, 96 hour incubation | 6.9% of 320,000 active | Potency, µM (series often up to 28.7 µM), for inactives: top-dose activity change, negative = inhibition, actives largely listed as inhibitors | P. falciparum luciferase reporter growth, 96 h; note: potency is the fitted concentration of half-maximal effect; % is set by controls: 0 for no effect and ±100 for the full control effect
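Delayed-death screen, second-generation endpoint: infected erythrocytes, 2% hematocrit, 0.05% parasitemia final; 96 hours at 37 C, 5% CO2; luciferase detection reagent; luminescence decrease equals reduced growth.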
Shiga inhibitor: A qHTS for Small Molecule Inhibitors of Shiga Toxin; 9.2% of 290,000 active; inhibition, % at 38.7 µM; Vero cells, Shiga toxin protein synthesis inhibition reporter; in the data active = inhibition mostly above about 28%, no sharp cut-off; inactive = mostly below about 43%; note: 0% is about no effect
An asterisk follows results filed as active; [ ] = remark or other dose. Unless noted, calls come from the whole dose curve; as a rule, active = well fitted inhibition curve with a large enough effect; inconclusive = small, poorly fitted or top-dose-only effect, or another doubt; inactive = no such curve, though single readings can be large or run the other way.

Screening Cc1ccc(Cn2nnc3c(=O)[nH]c(C4CCN(C(=O)c5cccs5)CC4)nc32)cc1 returned Marburg entry inh inconclusive, Lassa entry inh 2.9µM*, CHX counter -1, Pf growth 48h 13µM*, Pf growth 96h 0%[5.75 µM] and Shiga inhibitor 7.
CCOP(=O)(OCC)C(NC(=O)Nc1ccc(Cl)c(Cl)c1)C(N)=O (centres undefined) was read as Marburg entry inh inconclusive, Lassa entry inh -7%, CHX counter -1, Pf growth 48h -14%, Pf growth 96h 36% and Shiga inhibitor -4.
Screening Cc1cc(C)n(-c2nc3ccccc3c(=O)n2OCC#N)n1 returned Marburg entry inh 7.9µM*, Lassa entry inh inconclusive, CHX counter 38*, Pf growth 48h 1.3µM*, Pf growth 96h 0.37µM* and Shiga inhibitor 115*.
Screening COc1ccc(CNC(=O)CCc2c(C)nn(-c3ccc(N4CCOCC4)nn3)c2C)c(OC)c1 returned Lassa entry inh 2%[46.1 µM].
CCCOC(=S)NC(=O)c1sc2ccccc2c1Cl was read as Marburg entry inh -8%, Lassa entry inh -1%, CHX counter 40*, Pf growth 48h 43%, Pf growth 96h inconclusive and Shiga inhibitor 63*.
`Cc1cc(-c2nn(C)c(=O)c3ccccc23)ccc1CNC(=O)NC1CCCCC1` gave Marburg entry inh -10%[46.1 µM], Lassa entry inh inconclusive, CHX counter 1, Pf growth 48h inconclusive, Pf growth 96h inconclusive and Shiga inhibitor -5.
`COC(=O)C1=C(C)N(Cc2ccco2)C(=O)N[C@H]1c1cccc(C(F)(F)F)c1` gave Marburg entry inh -12%, Lassa entry inh -16%, CHX counter -3, Pf growth 48h -13%, Pf growth 96h inconclusive and Shiga inhibitor -16.
For O=C(NCc1ccc2c(c1)OCO2)c1nnc(Cc2ccc(F)cc2)o1 the results were Marburg entry inh -2%, Lassa entry inh 3%, CHX counter -2, Pf growth 48h 17%, Pf growth 96h inconclusive and Shiga inhibitor -12.
Cc1ncc(CN2CCCC(C(=O)c3sccc3C)C2)s1 (centres undefined) was read as Marburg entry inh -15%[46.1 µM], Lassa entry inh 2%[46.1 µM], CHX counter 7, Pf growth 48h -16%, Pf growth 96h 12µM* and Shiga inhibitor -22.
Cc1ccc(NC2=CC(=O)CC(C)(C)C2)c(N)c1 was read as Marburg entry inh 8%, Lassa entry inh 23%, CHX counter 60*, Pf growth 48h 19% and Shiga inhibitor 128*.
Screening Cc1nc(-c2ccc(NC(=O)/C=C\C(=O)O)cc2)cs1 returned Marburg entry inh -3%[46.1 µM], Lassa entry inh -28%, CHX counter 18*, Pf growth 48h 50%, Pf growth 96h 12% and Shiga inhibitor 50*.
Clc1ccc2c(N3CCNCC3)ccnc2c1 was read as Marburg entry inh 8%[46.1 µM], Lassa entry inh 28%, CHX counter -3, Pf growth 48h inconclusive and Shiga inhibitor -8.
CCCCCCOc1ccc(C(=N)N(CCCC)CCCC)c2ccccc12 was read as Pf growth 48h 12µM* and Pf growth 96h 8.5µM*.
`CC1CCN(c2nc3nonc3nc2N2CCC(C)CC2)CC1` gave Marburg entry inh 4%, Lassa entry inh 10%, CHX counter 5, Pf growth 48h 1%, Pf growth 96h -18% and Shiga inhibitor -8.
Fc1ccccc1/C=N/Nc1nc2ccccc2o1 was read as CHX counter 50*, Pf growth 48h 144%, Pf growth 96h inconclusive and Shiga inhibitor 79*.
COc1ccccc1N1CCN(C(=O)c2ccc(Cl)c(S(=O)(=O)NCc3ccco3)c2)CC1 was read as Marburg entry inh inconclusive, Lassa entry inh inconclusive, CHX counter 28*, Pf growth 48h inconclusive and Shiga inhibitor 66.
`O=C(COc1ccccc1)N=C1SC2CS(=O)(=O)CC2N1Cc1ccccc1` (centres undefined) gave CHX counter 3, Pf growth 48h inconclusive, Pf growth 96h 13µM* and Shiga inhibitor -5.
`CCN(CC)CCCN(C(=O)c1cccs1)c1nc(-c2ccc(OC)cc2)cs1` gave Marburg entry inh inconclusive, Lassa entry inh inconclusive, CHX counter 9, Pf growth 48h 13µM*, Pf growth 96h -28% and Shiga inhibitor -5.
For Cc1ccc(/C(=N\O)c2oc3c(C)c4oc(=O)cc(C)c4cc3c2C)cc1 the results were Marburg entry inh 2.9µM*, Lassa entry inh 0.37µM*, CHX counter -3, Pf growth 48h inconclusive, Pf growth 96h 9.3µM* and Shiga inhibitor 21.
CCc1nnc2n1N=C(c1ccc(Br)cc1)CS2 was read as CHX counter -2, Pf growth 48h 5%[0.00184 µM], Pf growth 96h 5% and Shiga inhibitor -11.
Screening O=C(NCC1CCCO1)c1ccc(COc2ccc(F)cc2)o1 (centres undefined) returned Marburg entry inh -12%, Lassa entry inh inconclusive, CHX counter 7, Pf growth 48h 37%, Pf growth 96h -18% and Shiga inhibitor 33.
`CCN(CC)c1ccc(C(=O)OCC(=O)N2CCCC2)cc1` gave Marburg entry inh inconclusive, Lassa entry inh -15%[46.1 µM], CHX counter 29*, Pf growth 48h 24%, Pf growth 96h 18% and Shiga inhibitor 59*.
CCNC(=S)NNc1nncc2ccccc12 was read as Marburg entry inh -6%[46.1 µM], Lassa entry inh 23%, CHX counter 10, Pf growth 48h 16%, Pf growth 96h inconclusive and Shiga inhibitor 25.
Screening Cc1cc(/C=C2/C(=O)NC(=O)N(c3ccccc3)C2=O)c(C)n1-c1ccc(F)cc1 returned Marburg entry inh -18% and Lassa entry inh -21%.
`COc1ccc([C@H]2/C(=C(\O)c3ccc(OC(C)C)cc3)C(=O)C(=O)N2CCCN2CCOCC2)cc1` gave Marburg entry inh -13%.
`CCOC(=O)C1CCCN(CCC(=O)Nc2cc(C)ccc2C)C1` (centres undefined) gave CHX counter -4, Pf growth 48h -4%, Pf growth 96h 6.6µM* and Shiga inhibitor 1.
COc1ccc(C(=O)NN=C2CCCC2)c(OC)c1 was read as Marburg entry inh 17%[46.1 µM], Lassa entry inh 16%[46.1 µM], CHX counter 20*, Pf growth 48h 23%, Pf growth 96h inconclusive and Shiga inhibitor 28.
O=C(CNC(=O)c1cccc(Cl)c1)Nc1ccc(Br)cc1C(=O)c1ccccc1 was read as Marburg entry inh inconclusive, Lassa entry inh 15%, CHX counter -4, Pf growth 48h -2%, Pf growth 96h inconclusive and Shiga inhibitor -6.
